The whole screen tested about 340,000 compounds, of which about 1,000 (0.29%) were called active. Cut-off read from the data, not from the text of the source: inconclusive = inhibition above about 29% without an active follow-up result; inactive = below that. Only a sample is shown. Potency and affinity values are given separately.
Target: Genome polyprotein (Dengue virus type 2 (strain 16681-PDK53)) (UniProt P29991)
Assay: Dengue-2 NS5 methyltransferase inhibitors, primary screen, biochemical, confirmation dose response (AID 588689)
Settings: Dengue-2 NS5 methyltransferase capping enzyme assay, at 25 µM, stronger effect = higher value
[1] = measured here: pilot screen replicate inhibition

SMILES: CCOCCSc1n[nH]c(=O)n1CCc1ccccc1
- inhibition: 0.65% (inactive)

SMILES: CCCCC1=CC2=CC(=O)C(C)(OC(=O)C3CCCC3)C(=O)C2=CO1 (stereo unspecified)
- inhibition: -4.96% (inactive)

SMILES: COC(=O)CCCC1=CC2=CC(=O)C(C)(OC(=O)C3CCCC3)C(=O)C2=CO1 (stereo unspecified)
- inhibition: -2.4% (inactive)

SMILES: O=C(Nc1ccccc1N1CCCCC1)C1CC(=O)N(c2ccccc2F)C1 (stereo unspecified)
- inhibition: -1.45% (inactive)

SMILES: COCCNc1nc2ccccc2n2cnnc12
- inhibition: -9.27% (inactive)

SMILES: O=[N+]([O-])c1cc(Br)c(Nc2ccccc2)c([N+](=O)[O-])c1
- inhibition: 5.88% (inactive)

SMILES: N#Cc1c2ccc([N+](=O)[O-])cc2[n+]([O-])n1-c1ccccc1
- inhibition: 15.2% (inactive)

SMILES: CCO[C@H]1OC(C(=O)N2CCN(C)CC2)=C[C@@H](c2ccc(C(F)(F)F)cc2)[C@@H]1CCCO
- inhibition: -3.14% (inactive)

SMILES: CC1=NN(C(N)=S)C(=O)C1N=Nc1c(C)cc(C)cc1C (stereo unspecified)
- inhibition: -2.39% (inactive)

SMILES: CC1=NN(C(N)=S)C(=O)C1N=Nc1ccc(Br)cc1 (stereo unspecified)
- inhibition: 7.71% (inactive)

SMILES: Cc1ccc(Sc2sc(=O)n(C)c2S(=O)(=O)c2ccc(C)cc2)cc1
- inhibition: -2.3% (inactive)

SMILES: Cc1ccc(Sc2c(C)[nH]n(C(C)(C)C)c2=O)cc1
- inhibition: -4.77% (inactive)
- inhibition [1]: 2.59%

SMILES: CCOc1ccc(OCc2ccc(C(=O)N(CC)CC)cc2)cc1
- inhibition: -20% (inactive)

SMILES: CCn1c(CSc2nccn2C)nc2cc(C(=O)O)ccc21
- inhibition: 1.61% (inactive)

SMILES: CCn1c(CSc2nnc(-c3ccncc3)n2C)nc2cc(C(=O)O)ccc21
- inhibition: 7.11% (inactive)

SMILES: O=C(CCn1c(=O)oc2ccc(Cl)cc21)NCCCN1CCOCC1
- inhibition: -12.3% (inactive)

SMILES: CCOc1ccc2nc(SCC(=O)NC3CCCc4ccccc43)sc2c1 (stereo unspecified)
- inhibition: -8.65% (inactive)

SMILES: O=C1NC2(CCCCCC2)Cc2ccccc21
- inhibition: -4.23% (inactive)

SMILES: Cc1cc(SCC(=O)Nc2ccccc2)n2ncc(-c3ccccc3)c2n1
- inhibition: -3.11% (inactive)

SMILES: Cc1ccc(NC(=O)c2ccc(-n3cccn3)c([N+](=O)[O-])c2)cc1
- inhibition: 0.68% (inactive)

SMILES: O=C1c2ccccc2C(O)(c2ccccc2)N1c1ccncc1 (stereo unspecified)
- inhibition: -5.22% (inactive)

SMILES: Cc1ccc(N2C(=O)c3ccccc3C2(O)c2ccccc2)cc1 (stereo unspecified)
- inhibition: -0.39% (inactive)

SMILES: CC1CN(C(=O)c2nn(C)cc2[N+](=O)[O-])CC(C)O1 (stereo unspecified)
- inhibition: -1.37% (inactive)

SMILES: CCCCn1c(-c2cccnc2)nc2cc3[nH]c(=O)c(C(C)C)nc3cc21
- inhibition: 4.01% (inactive)

SMILES: COc1ccccc1OCC#CCSc1ncccn1
- inhibition: -53.6% (inactive)

SMILES: C#CCN(C[C@H]1[C@H](OC(=O)Nc2cccs2)[C@H](OC(=O)Nc2cccs2)C[C@H]2C(=O)N(c3ccccc3)C(=O)[C@@H]12)S(=O)(=O)c1ccc(C)cc1
- inhibition: 2.32% (inactive)

SMILES: COc1ccc(S(=O)(=O)/C(C#N)=C/Nc2cccc(F)c2)cc1
- inhibition: -2.28% (inactive)

SMILES: Cc1ccc(NC(=O)/C(C#N)=N/Nc2ccc(C(=O)O)cc2)c(C)c1
- inhibition: 3.18% (inactive)

SMILES: Cc1ccc(F)c(NC(=O)CCc2ccccc2)c1
- inhibition: -5.56% (inactive)

SMILES: Cc1ccc(C)c2[nH]c(=O)c(CCNS(=O)(=O)c3ccccc3)cc12
- inhibition: -0.7% (inactive)

SMILES: COc1cc(/C=C2\SC(=S)N(CCC(=O)Nc3ccccc3)C2=O)cc(OC)c1OC
- inhibition: 0% (inactive)

SMILES: COc1cc(/C=C2\SC(=S)N(Nc3ccccc3)C2=O)cc(OC)c1OC
- inhibition: -1.38% (inactive)

SMILES: Cc1ncsc1CCOC(=O)C12CC3CC(CC(C3)C1)C2
- inhibition: -12.1% (inactive)

SMILES: CCOC(=O)c1c(C)nc(C)c(C(=O)OCC)c1-c1ccc(OC)cc1
- inhibition: 0.8% (inactive)

SMILES: O=C(NC(Cc1c[nH]c2ccccc12)C(=O)Nc1ccc(OC(F)(F)F)cc1)c1cccs1 (stereo unspecified)
- inhibition: -0.91% (inactive)

SMILES: O=C1C=C(O)c2cccc(O)c2C1=O
- inhibition: 10.9% (inactive)

SMILES: O=C1C(=O)c2c(ccc3ccccc23)-c2ccccc21
- inhibition: 8.87% (inactive)

SMILES: COc1c(CC=C(C)C)cc(C2CC(=O)c3c(O)cc(O)cc3O2)cc1CC=C(C)C (stereo unspecified)
- inhibition: 1.45% (inactive)

SMILES: COc1cc(C2CC(=O)c3c(O)cc(O)cc3O2)ccc1O (stereo unspecified)
- inhibition: -4.19% (inactive)

SMILES: O=C(Nc1ccccn1)c1ccc(Cl)c(S(=O)(=O)N2CCCC2)c1
- inhibition: -10.4% (inactive)

SMILES: O=C(CCN1CCN(CCO)CC1)Nc1cccc(Br)c1
- inhibition: 0% (inactive)

SMILES: N#Cc1cc([N+](=O)[O-])ccc1NC(=O)COC(=O)C1CC2CCCC(C1)C2=O (stereo unspecified)
- inhibition: -2.16% (inactive)

SMILES: CCOc1cc(/C=N\Nc2ccc([N+](=O)[O-])cc2)ccc1OCC(=O)Nc1ccc(C)c(C)c1
- inhibition: 22% (inactive)

SMILES: COc1cc(/C=N/NC(N)=O)ccc1OCC(=O)Nc1ccc(C)c(C)c1
- inhibition: -9.1% (inactive)

SMILES: CCC(=O)Nc1nnc(-c2cccs2)s1
- inhibition: -6.55% (inactive)

SMILES: COc1ccc(NS(=O)(=O)Cc2ccccc2)cc1OC
- inhibition: 0% (inactive)

SMILES: COc1ccc([N+](=O)[O-])cc1NS(=O)(=O)Cc1ccccc1
- inhibition: -3.44% (inactive)

SMILES: COc1cc(/C=C2/SC(N)=NC2=O)ccc1Oc1ccc([N+](=O)[O-])cc1[N+](=O)[O-]
- inhibition: 4.51% (inactive)

SMILES: CCN(CC)S(=O)(=O)c1ccc(OC)c(NS(=O)(=O)Cc2ccccc2)c1
- inhibition: -2.33% (inactive)

SMILES: CSc1ccc(S(=O)(=O)Nc2ccc3c(c2)NC(=O)CC3)cc1
- inhibition: 0% (inactive)

SMILES: CN(CC(=O)Nc1ccc(Cl)c(C(F)(F)F)c1)C(=O)c1cccc2cccnc12
- inhibition: 2.2% (inactive)

SMILES: Cc1ccc(O)c(NC(=O)Cc2ccc3ccccc3c2)c1
- inhibition: -11.9% (inactive)

SMILES: CC(NC(=O)CCNS(=O)(=O)c1cccc2nonc12)c1ccccc1 (stereo unspecified)
- inhibition: -6.33% (inactive)

SMILES: CCOC(=O)/C(C#N)=C/c1cn(CCC(=O)O)nc1-c1cccc(Cl)c1
- inhibition: -8.58% (inactive)

SMILES: NC(=S)N/N=C/c1cn(CCC(=O)O)nc1-c1cccc(Br)c1
- inhibition: -15.9% (inactive)

SMILES: Cc1ccc(-c2nn(CCC(=O)O)cc2/C=C\C(=O)c2ccc(Br)cc2)cc1
- inhibition: 7.02% (inactive)

SMILES: O=C(O)CCn1cc(/C=C2/NC(=S)N(c3ccccc3)C2=O)c(-c2ccccc2)n1
- inhibition: 2.91% (inactive)

SMILES: O=Cc1cn(CCC(=O)O)nc1-c1cccc(Br)c1
- inhibition: 14.3% (inactive)

SMILES: O=Cc1cn(CCC(=O)O)nc1-c1cccc(Cl)c1
- inhibition: -3.9% (inactive)

SMILES: O=C(O)CCn1cc(C(=O)O)c(-c2ccccc2)n1
- inhibition: -1.47% (inactive)

SMILES: O=C(O)CCn1cc(/C=C2\NC(=S)N(c3ccccc3)C2=O)c(-c2ccc(Br)cc2)n1
- inhibition: 3.12% (inactive)

SMILES: Cc1ncc(C(O)c2ccc(N(C)C)cc2)n1Cc1ccccc1 (stereo unspecified)
- inhibition: 0% (inactive)

SMILES: CC(C)C(C(=O)NC1CCCC1)N(Cc1ccco1)C(=O)CNS(=O)(=O)c1ccccc1 (stereo unspecified)
- inhibition: -8.96% (inactive)

SMILES: CCn1c(=O)n(CC)c2cc(N3CCCC3)c(NC(=O)c3ccc(OC)c(Br)c3)cc21
- inhibition: -2.72% (inactive)

SMILES: O=c1ccc(-c2ccc(S(=O)(=O)NCc3cccc(Br)c3)s2)n[nH]1
- inhibition: -1.36% (inactive)

SMILES: CCCCNC(=O)CN(Cc1ccco1)S(=O)(=O)c1ccc(C(C)=O)cc1
- inhibition: -2.95% (inactive)

SMILES: O=C(O)CC1CCC(=C(Cl)Cl)C1 (stereo unspecified)
- inhibition: 4.83% (inactive)

SMILES: Cc1ccc(S(=O)(=O)N(CC(=O)Nc2cccc(C(F)(F)F)c2)C(=O)N2CCN(C)CC2)cc1
- inhibition: -4.32% (inactive)

SMILES: CCn1c(SCC(=O)NC)nnc1C(C)C
- inhibition: 4.79% (inactive)

SMILES: Cc1ccccc1-c1c(C)oc2cc(O)ccc2c1=O
- inhibition: 1.35% (inactive)

SMILES: COCCN(C(=O)COC(=O)CCc1ccccc1)c1c(N)n(Cc2ccccc2)c(=O)[nH]c1=O
- inhibition: 0% (inactive)

SMILES: O=C(O)CCn1cc(/C=C\C(=O)c2ccc(Cl)cc2)c(-c2cccc(Br)c2)n1
- inhibition: 26% (inactive)

SMILES: O=C(O)CCn1cc(/C=C/C(=O)c2ccc(Cl)cc2)c(-c2ccc(Br)cc2)n1
- inhibition: 12.8% (inactive)

SMILES: CCOc1ccc(NC(=O)CSc2nc(C3CC3)nc3ccccc23)cc1
- inhibition: 15.3% (inactive)

SMILES: CCOC(=O)c1c(NC(=O)C(Sc2ccccc2)c2ccccc2)sc(C(N)=O)c1C (stereo unspecified)
- inhibition: 2.74% (inactive)
- inhibition [1]: 3.33%

SMILES: O=c1c2ccccc2[nH]c(=S)n1-c1cccc(S(=O)(=O)N2CCCC2)c1
- inhibition: -8.01% (inactive)

SMILES: CC[C@H](C)/C=C(C)/C=C/C1=CC2=CC(=O)[C@]3(C)OC(=O)[C@@H](C(C)=O)[C@@H]3C2=CO1
- inhibition: 7.68% (inactive)

SMILES: CCC(C)/C=C/C1=CC2=C(Cl)C(=O)C3(C)OC(=O)C(C(=O)C(C)C(C)O)C3C2=CO1 (stereo unspecified)
- inhibition: 4.35% (inactive)

SMILES: O=C(Cn1ncc2c([nH]c3ccccc32)c1=O)NCCCN1CCN(c2ccccc2)CC1
- inhibition: 0% (inactive)

SMILES: C=CCn1cc(C(=O)NCC2CCCO2)c(=O)c2cc(S(=O)(=O)N3CCCCCC3)ccc21 (stereo unspecified)
- inhibition: -3.55% (inactive)

SMILES: S=c1[nH]nc(Cc2cccs2)n1-c1ccccc1
- inhibition: -2.82% (inactive)

SMILES: CC(C)(C)c1nnc(NC(=O)C2CCN(c3ncccn3)CC2)s1
- inhibition: -2.45% (inactive)

SMILES: O=C(c1ccccc1)c1ccc(Oc2ccc([N+](=O)[O-])cc2[N+](=O)[O-])cc1
- inhibition: -2.33% (inactive)

SMILES: COc1cc(/C=C2/SC(=O)NC2=O)ccc1Oc1ccc([N+](=O)[O-])cc1[N+](=O)[O-]
- inhibition: 23.6% (inactive)

SMILES: COc1cc(/C=C2/C(=O)N(c3ccc(C)c(C)c3)N=C2C)cc([N+](=O)[O-])c1O
- inhibition: 9.88% (inactive)
- inhibition [1]: -3.04%

SMILES: CC1=NN(c2ccc([N+](=O)[O-])cc2)C(=O)/C1=C\N(C)C
- inhibition: -9.46% (inactive)

SMILES: O=C(c1ccc(Cl)s1)N1CCc2ccccc21
- inhibition: -1.37% (inactive)

SMILES: O=C(CCN1CCCCC1=O)NC1CCCN(Cc2ccc(Cl)cc2)C1 (stereo unspecified)
- inhibition: -5.2% (inactive)

SMILES: O=C1NC(=O)/C(=C/c2ccccc2Oc2ccc(Cl)cc2)S1
- inhibition: -4.16% (inactive)

SMILES: CN1C(=O)/C(=C/c2ccccc2OCc2ccc(F)cc2)N(C)C1=S
- inhibition: -7.89% (inactive)

SMILES: Cc1ccc(Oc2ccccc2/C=C2\SC(=O)N(C)C2=O)cc1
- inhibition: 0% (inactive)
- inhibition [1]: 5.03%

SMILES: O=C1NC(=O)/C(=C\c2ccccc2Oc2ccc(F)c(F)c2)S1
- inhibition: 24.6% (inactive)

Source: PubChem BioAssay AID588689 (Southern Research Specialized Biocontainment Screening …, 2011)
